Test results reported in PubChem BioAssay.

Assay: basal MM1S mitochondrial membrane potential changes, profiling panel, cell-based, JC-1 fluorescence, 24 h, 100 nL compound (AID 1170); note: test concentration not given here
Conditions: higher = more signal

SMILES | z-score
O=C1NC(=O)C2C1C=CC(C(O)c1cc(C(F)(F)F)cc(C(F)(F)F)c1)N2Nc1ccccn1 (stereo not given) | -0.204
C=C(/C(=C/C[C@H](OC(C)=O)c1ccccc1OCCO)c1cnc2ccccc2c1)C(C)C | -0.685
COC(=O)[C@H](Cc1ccccc1)N1CC2=C[C@@H](C3CC3)n3c(=O)n(C)c(=O)n3[C@H]2[C@@H]1[C@@H](O)Cc1ccccc1 | -0.804
CC(=O)n1cc(C(O)C2C=CC3C(=O)N(c4ccccc4)C(=O)C3N2Nc2ccc([N+](=O)[O-])cc2)c2ccccc21 (stereo not given) | 0.0885
CN1C=C(C(=O)OCCS(C)(=O)=O)C(C(=O)OCCS(C)(=O)=O)=CC(c2ccc(CO)cc2)=CC1C1CC1 (stereo not given) | -0.919
COC(=O)[C@]1(CCC(=O)OC(C)(C)C)N=C(c2ccc(OCCCO)cc2)O[C@@H]1c1ccccc1CN=[N+]=[N-] | -2.7
C=CCNC(=O)[C@@H]1[C@H]2C(=O)O[C@H](c3ccccc3)[C@H](c3ccccc3)N2[C@H](c2ccc(OCCO)cc2)[C@@]12C(=O)Nc1ccc(C#CCC(C(=O)OC)C(=O)OC)cc12 | -1.63
COC(=O)C(CC#Cc1ccc2c(c1)[C@]1(C(=O)N2)[C@H](c2ccc(OCCO)cc2)N2[C@H](c3ccccc3)[C@H](c3ccccc3)OC(=O)[C@H]2[C@@H]1C(=O)N1CCc2cc(OC)c(OC)cc2C1)C(=O)OC | -1.11
NC(=O)N1C(=O)C2C(C1=O)C1C=C(c3ccc(CO)cc3)C2C(c2cccs2)N1Cc1cccc(OC(F)(F)F)c1 (stereo not given) | -1.67
C=CCC(OC(C)=O)[C@@H]1[C@@H](N(Cc2ccc(-c3ccccc3)cc2)C(=O)c2cccc3ccccc23)c2cc(OCCCO)ccc2N1C(=O)c1ccc(-c2ccccc2)cc1 (stereo not given in full) | -0.00624
COc1cc(NN2C(C(O)c3ccco3)C=CC3C(=O)N(c4ccccc4)C(=O)C32)cc(OC)c1OC (stereo not given) | -1.31
CC(C)[Si]1(C(C)C)O[C@@H](c2ccccc2)c2cc(-c3ccc(-c4ccc(Cl)c(Cl)c4)o3)nc(-c3ccccc3)c21 | -0.582
CCOC(=O)C[C@H]1[C@H](OC(=O)c2ccc(C(=O)c3ccccc3)cc2)[C@@H](NC(=O)c2ccc3ccccc3n2)c2cc(OCCCO)ccc2N1C(=O)c1ccccc1 | -0.318
CC(C)C(O)C1C=CC2C(=O)NC(=O)C2N1Nc1ccc(Cl)cc1Cl (stereo not given) | -0.143
COc1ccc(C#Cc2ccc3c(c2)[C@]2(C(=O)N3)[C@H](C(=O)Nc3nc4ccccc4s3)[C@H]3C(=O)O[C@H](c4ccccc4)[C@H](c4ccccc4)N3[C@@H]2c2ccc(O)cc2)cc1 | -1.18
COC(=O)[C@@]1(Cc2ccccc2)N=C(c2ccc(OCCCO)cc2)O[C@H]1c1ccccc1 | -0.354
[N-]=[N+]=Nc1ccccc1[C@H]1OC(c2ccc(OCCCO)cc2)=N[C@@]1(CCS(=O)(=O)c1ccccc1)C(N)=O | 0.296
O=C1C[C@@](C(=O)NC2CC2)(c2ccc([N+](=O)[O-])cc2)[C@@H](c2ccc(CO)cc2I)N1C1CCCCC1 | -0.993

SMILES | z-score
COc1cc2c(cc1OC)CN(C(=O)[C@H]1[C@@H]3C(=O)O[C@@H](c4ccccc4)[C@@H](c4ccccc4)N3[C@@H](c3ccc(O)cc3)[C@]13C(=O)Nc1ccccc13)CC2 | -0.594
O=C1O[C@H](c2ccccc2)[C@H](c2ccccc2)N2[C@H]1[C@@H](C(=O)N1CCCCCCC1)[C@]1(C(=O)Nc3ccc(C#CC4=CCCCC4)cc31)[C@H]2c1ccc(OCCO)cc1 | -0.729
COC(=O)[C@@]1(CCC(=O)OC(C)(C)C)N=C(c2ccc(OCCCO)cc2)O[C@H]1c1ccccc1N=[N+]=[N-] | -2.34
O=C1C2C=CC(C(O)c3cc(C(F)(F)F)cc(C(F)(F)F)c3)N(n3cnnc3)C2C(=O)N1Cc1ccccc1 (stereo not given) | 0.914
CCCCCN1CC=CC23O[C@@H]4C=CCCOC(=O)C4[C@H]2C(=O)N(CCCCCO)[C@@H]3C1=O (stereo not given in full) | -0.849
COc1ccc([Si](C)(C)[C@@H]2[C@@H](CCO)O[C@]3(C(=O)N(Cc4ccc(N(C=O)c5ccccc5)cc4)c4ccccc43)[C@H]2C)cc1 | -1.26
C=CCOC(=O)[C@H]1[C@@H]2C(=O)O[C@@H](c3ccccc3)[C@@H](c3ccccc3)N2[C@@H](c2ccc(OCCOC(=O)[C@H]3C[C@H]4C(=O)N[C@@H](CCCCNC(C)=O)C(=O)N4[C@H]3c3cccc(OCCO)c3)cc2)[C@]12C(=O)Nc1ccccc12 | -0.67
[N-]=[N+]=NCc1ccccc1C[C@]1(C(N)=O)COC(c2ccc(OCCCO)cc2)=N1 | 1.07
C=C(CC1([C@@H](NP(=O)(c2ccccc2)c2ccccc2)[C@H]2C[C@@H]2CCCC)CC1)c1ccccc1 | -1.92
CC[C@@H]1C=C(C(=O)O)[C@H](c2ccc(Br)cc2)N1S(=O)(=O)c1ccc(C)cc1 | -0.82
C=C(CCCC)/C(=C/C[C@H](OC(C)=O)c1ccccc1OCCO)c1cc(C(=O)OC)ccc1OC | 0.0208
COC(=O)[C@@]1(Cc2ccc(OC)cc2)[C@H]2c3cc(C(=O)N(C)C)n(C)c3C[C@H]2CN1C(=O)c1ccccc1 | -1.17
CN(C)CCCCCCNC(=O)[C@H]1C[C@H]2C(=O)N[C@@H](CCCCN)C(=O)N2[C@H]1c1cccc(OCCO)c1 | 0.358
NC(=O)NCC#Cc1ccc2c(c1)[C@]1(C(=O)N2)[C@H](c2ccccc2OCCO)N2[C@H](c3ccccc3)[C@H](c3ccccc3)OC(=O)[C@H]2[C@@H]1C(=O)Nc1nc2ccccc2s1 | -1.73
CC1CC/C=C\[C@H]2OC34C=CCN(C(C)(C)C)C(=O)[C@H]3N(CCO)C(=O)[C@@H]4C2C(=O)O1 (stereo not given in full) | 0.927
C=C(COC)/C(=C/C[C@H](OC(C)=O)c1ccc(CO)o1)c1cc(C(=O)OC)ccc1OC | 0.000891
CNS(=O)(=O)c1ccc(C)cc1 | 0.937
